Counter-ions that a name gives are not always drawn.
system: Danio rerio larvae (5 dpf); test: combined optomotor response (time in upper well half, down vs up moving lines, periods 7-14) minus DMSO control (percentage points); higher = stronger optomotor response than DMSO larvae; details: 10 µM; exposure time: 3 h pre-incubation + 3 h imaging

Point of comparison: `CCCN(CCC)S(=O)(=O)c1ccc(C(=O)O)cc1` [Probenecid], combined optomotor response 4.87. Against it:
- Cc1ccc(-c2cc(C(F)(F)F)nn2-c2ccc(S(N)(=O)=O)cc2)cc1 [Celecoxib] — lower, 0.0816
- COc1ccc([C@@H]2Sc3ccccc3N(CCN(C)C)C(=O)[C@@H]2OC(C)=O)cc1 [Diltiazem hydrochloride] — lower, 1.37
- CCC(=O)O[C@]1(C(=O)SCF)[C@H](C)C[C@H]2[C@@H]3C[C@H](F)C4=CC(=O)C=C[C@]4(C)[C@@]3(F)[C@@H](O)C[C@@]21C [Fluticasone propionate] — lower, 2.4
- CC(=O)NC[C@H]1CN(c2ccc(N3CCOCC3)c(F)c2)C(=O)O1 [Linezolid] — higher, 6.27
- Cc1ccc(N(CC2=NCCN2)c2cccc(O)c2)cc1 [Phentolamine Mesylate] — higher, 7.07
- OC(CNCC(O)C1CCc2cc(F)ccc2O1)C1CCc2cc(F)ccc2O1 (stereo not given) [Nebivolol hydrochloride] — lower, -9.95
- COc1cccc2c1C(=O)c1c(O)c3c(c(O)c1C2=O)C[C@@](O)(C(=O)CO)C[C@@H]3O[C@H]1C[C@H](N)[C@H](O)[C@H](C)O1 [Doxorubicin hydrochloride] — lower, -1.96
- CC1CNc2c(cccc2S(=O)(=O)N[C@@H](CCCNC(=N)N)C(=O)N2CC[C@@H](C)C[C@@H]2C(=O)O)C1 (stereo not given in full) [Argatroban] — lower, 3.86
- CC(=O)O[C@H]1C(=O)[C@@]2(C)[C@H]([C@H](OC(=O)c3ccccc3)[C@]3(O)C[C@H](OC(=O)[C@H](O)[C@@H](NC(=O)c4ccccc4)c4ccccc4)C(C)=C1C3(C)C)[C@]1(OC(C)=O)CO[C@@H]1C[C@@H]2O [Taxol] — lower, -0.695
- CN(C)CCC[C@@]1(c2ccc(F)cc2)OCc2cc(C#N)ccc21 [Escitalopram oxalate] — lower, -0.7
- CN(C)CCc1c[nH]c2ccc(Cn3cncn3)cc12 [Rizatriptan benzoate] — higher, 6.97
- CCOc1nc2cccc(C(=O)O)c2n1Cc1ccc(-c2ccccc2-c2noc(=O)[nH]2)cc1 [Azilsartan] — lower, 0.518
- CC(C)N(CCCCOCC(=O)NS(C)(=O)=O)c1cnc(-c2ccccc2)c(-c2ccccc2)n1 [Selexipag] — lower, 4.06
- CCCN(CCc1cccs1)[C@H]1CCc2c(O)cccc2C1 [Rotigotine hydrochloride] — lower, -12.7
- Nc1nc2[nH]cc(CCc3ccc(C(=O)N[C@@H](CCC(=O)O)C(=O)O)cc3)c2c(=O)[nH]1 [Pemetrexed] — lower, 1.31
- Brc1c(NC2=NCCN2)ccc2nccnc12 — higher, 5.01
- OCCOCCN1CCN(C2=Nc3ccccc3Sc3ccccc32)CC1 [Quetiapine hemifumarate] — higher, 8.62
- CC(C)(C)NC(=O)[C@@H]1C[C@@H]2CCCC[C@@H]2CN1C[C@@H](O)[C@H](Cc1ccccc1)NC(=O)[C@H](CC(N)=O)NC(=O)c1ccc2ccccc2n1 [Saquinavir mesylate] — lower, -2.96
- COCCCOc1cc(C[C@@H](C[C@H](N)[C@@H](O)C[C@H](C(=O)NCC(C)(C)C(N)=O)C(C)C)C(C)C)ccc1OC [Aliskiren hemifumarate] — lower, 1.73
- C/C(O)=C(\C#N)C(=O)Nc1ccc(C(F)(F)F)cc1 [Teriflunomide] — lower, -4.96
- CC(C)n1c(/C=C/C(O)CC(O)CC(=O)O)c(-c2ccc(F)cc2)c2ccccc21 (stereo not given) [Fluvastatin sodium] — lower, -0.348
- CC1=Nc2ccc(Cl)cc2S(=O)(=O)N1 [Diazoxide] — lower, 2.18
- CCOc1cc(CC(=O)N[C@@H](CC(C)C)c2ccccc2N2CCCCC2)ccc1C(=O)O [Repaglinide] — lower, 2.6
- O=C(O)CCCc1ccccc1 [Sodium 4-Phenylbutyrate] — lower, 4.62
- CN1CC2c3ccccc3Oc3ccc(Cl)cc3C2C1 (stereo not given) [Asenapine maleate] — lower, -7.09
- CC(C)(C#N)c1cc(Cn2cncn2)cc(C(C)(C)C#N)c1 [Anastrozole] — lower, -1.87
- Nc1cccc2c1CN(C1CCC(=O)NC1=O)C2=O (stereo not given) [Lenalidomide] — lower, 1.12
- CCCc1nc2c(C)cc(-c3nc4ccccc4n3C)cc2n1Cc1ccc(-c2ccccc2C(=O)O)cc1 [Telmisartan] — lower, 2.86
- CO[C@H]1/C=C/O[C@@]2(C)Oc3c(C)c(O)c4c(O)c(c5c(nc6cc(C)ccn65)c4c3C2=O)NC(=O)/C(C)=C\C=C\[C@H](C)[C@H](O)[C@@H](C)[C@@H](O)[C@@H](C)[C@H](OC(C)=O)[C@@H]1C [Rifaximin] — lower, 2.32

Reference: the supplement of paper PMC9950053
